Source: PubChem
Hits are enriched below; roughly 4% of the tested compounds scored in any of these assays.
tim23-1 inh: growth inhibitors of tim23-1 mutant yeast, primary screen, luminescence, uHTS; inhibition, % at 20 µM; 330,000 compounds, 1.3% hits; AID 463212, 2010; S. cerevisiae tim23-1 growth, BacTiter-Glo luminescence, 24 h;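 active = growth inhibition of the mutant yeast at or above 50%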;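 also: temperature-sensitive mutant grown at 25 °C; plate controls were DMSO-treated mutant yeast for no effect and medium wells lacking yeast for full effect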
tim10-1 inh: growth inhibitors of tim10-1 mutant yeast, primary screen, luminescence, uHTS; inhibition, % at 20 µM; 330,000 compounds, 2.2% hits; S. cerevisiae tim10-1 ts strain growth, BacTiter-Glo, 24 h; AID 463190, 2010;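 active = inhibition of at least 40%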;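 also: mutant grown at 25 °C; 0% = DMSO wells with yeast and 100% = wells holding no yeast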
NALP3 yeast inh: NALP3 inflammasome inhibitors in reconstituted yeast, primary screen, luminescence, uHTS; Yeast reconstituted NLRP3/ASC/caspase-1, beta-gal luminescence, 24 h; inhibition, % at 10 µM; 330,000 compounds, 0.39% hits; AID 2825, 2010;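 active = inhibition of 50% or more; inactive = inhibition below 50%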;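 also: plate controls were induced DMSO wells for no effect and uninduced yeast grown without galactose for full effect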
NALP1 yeast inh: NALP1 inflammasome inhibitors in reconstituted yeast, colorimetric, S. cerevisiae, triplicate retest; S. cerevisiae NALP1/ASC/caspase-1 growth, X-gal OD620, 72 h; inhibition, % at 10 µM; 280,000 compounds, 0.61% hits; AID 2071, 2009; in the data active = inhibition mostly above about 24%, no sharp cut-off; inactive = mostly below about 32%
TIM10 inh: growth inhibitors of isogenic TIM10 control yeast, primary screen, counter-screen for tim10-1 yeast inhibitor project, luminescence, uHTS; 330,000 compounds, 1.4% hits; S. cerevisiae TIM10 strain growth, BacTiter-Glo luminescence, 24 h; inhibition, % at 10 µM;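 active = inhibition of 40% or more at the single tested concentration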;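 also: wild-type TIM10 isogenic control strain grown at permissive 25 °C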
tim23-1 confirm: tim23-1 mutant yeast growth inhibitors, confirmation, luminescence, single concentration | 4,400 compounds, 83% hits | inhibition, % at 20 µM | shares compounds with tim23-1 inh | S. cerevisiae tim23-1 growth, BacTiter-Glo luminescence, 24 h;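 active = inhibition above about 39% in either of two replicate wells at 20 µM, limit read from the data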;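 also: temperature-sensitive tim23-1 mutant grown at 25 °C; 0% = DMSO wells with yeast and 100% = medium wells without yeast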
The depositor's hits bear a star; · = no result given.

SMILES | tim23-1 inh | tim10-1 inh | NALP3 yeast inh | NALP1 yeast inh | TIM10 inh | tim23-1 confirm
CC(C)(CO)C(O)C(=O)NCCC#N (centres undefined) | 0 | 3 | 4 | 8 | 2 | ·
O=C(Nc1cccc(F)c1)C1CCCCC1 | 23 | -6 | 8 | · | 11 | ·
COc1ccccc1NC(=O)C1CCCCN1S(=O)(=O)c1ccc(F)cc1 (centres undefined) | 29 | 35 | 17 | 12 | 25 | ·
CCN(CC)c1ncccc1C(=O)NCc1cccs1 | -6 | -14 | 13 | -1 | -8 | ·
COc1cn(-c2ccccc2)nc1C(=O)Nc1ccc(C)cc1 | 50* | -51 | 26 | 17 | 30 | 39
Cc1ccc(-c2nn(-c3ccccc3)cc2C=C2C(=O)CC(C)(C)CC2=O)cc1 | 66* | 31 | 38 | 2 | 37 | 51*
CN(c1ccc(C(=O)Nc2ccc(CC#N)cc2)cc1)S(C)(=O)=O | 94* | -13 | 23 | 19 | 8 | 18
C=C(C(=O)Oc1ccccc1C(C)(C)C)c1ccccc1 | 59* | 39 | 24 | · | 37 | 56*
O=C1ON=C(c2ccccc2)/C1=C/c1ccco1 | 41 | 36 | 10 | 14 | 19 | ·
CCOc1ccccc1C(C(=O)NC1CCCC1)N(C(=O)c1csnn1)C1CC1 (centres undefined) | 15 | -3 | 14 | 15 | 14 | ·
Cc1ccc(Nc2nc(Cl)c(C=O)s2)cc1Cl | 67* | 25 | 31 | -10 | 39 | 71*
O=C1/C(=C\c2ccc(O)cc2)SC(=S)N1Cc1ccccc1 | 55* | -13 | 24 | 3 | 19 | 14
COc1cc2c(cc1OC)C(C)=NCC2 | 8 | 12 | -3 | 9 | 1 | ·
CC(C)C(=O)Nc1ncc(Cc2cccc(Cl)c2)s1 | 55* | 38 | 23 | -8 | 31 | 40*
Cc1nc(Nc2ccccc2)sc1C(=O)Nc1ccccc1 | 55* | -12 | 34 | 4 | 12 | 53*
COc1ccc(CNCCC(c2ccc(OC(C)C)cc2)c2ccccc2OC)cc1 (centres undefined) | 15 | 2 | 20 | 22 | 24 | ·
Cc1csc2nc(O)c(C(=O)NCCCN3CCCC3=O)c(=O)n12 | 4 | 1 | 14 | · | -12 | ·
O=C(c1c(O)c2ccccc2oc1=O)C1CCCCC1 | -14 | -10 | -16 | 3 | -39 | ·
CNc1nc(N/N=C/c2ccc([N+](=O)[O-])cc2)nc(Nc2ccccc2)n1 | 28 | 11 | 46 | 21 | 25 | ·
O=C1C=C(c2ccc3c(c2)OCCO3)C[C@@H](c2ccc(F)cc2)C1 | 51* | 22 | 1 | · | 17 | 48*
CC(=O)c1ccc(NC(=S)N2c3ccccc3CC2C)cc1 (centres undefined) | 25 | -19 | 15 | 0 | 10 | ·
Fc1ccc2[nH]c3c(N4CCc5ccccc5C4)ncnc3c2c1 | 14 | 7 | 16 | 6 | 18 | ·
COC(=O)[C@]1(C)N[C@H](CN(C)S(=O)(=O)c2ccc(-c3ccccc3)cc2)[C@@H]2C(=O)N(C)C(=O)[C@@H]21 | 3 | -13 | 1 | · | 8 | ·
C/C=C/c1ccc(OCCOc2cc(C=O)ccc2OC)c(OC)c1 | 57* | 5 | 23 | 42 | 30 | 67*
CCCCCC(=O)N1CCCC(c2nc(-c3ccc(OC)cc3)no2)C1 (centres undefined) | 28 | 35 | 5 | -2 | 34 | ·
SMILES | tim23-1 inh | tim10-1 inh | NALP3 yeast inh | NALP1 yeast inh | TIM10 inh | tim23-1 confirm
Cc1ccccc1C(=O)Oc1ccc(Sc2ccc(O)cc2)cc1 | 57* | 22 | 21 | 13 | 26 | -14
COc1ccc(OC)c(-c2cc(C3CCN(c4cc(Cl)nc(N)n4)CC3)[nH]n2)c1 | 26 | 25 | 7 | 1 | 30 | ·
NC(=O)COc1ccc(C(=O)/C=C2/C(=O)Nc3ccccc32)cc1 | 30 | 34 | 18 | 11 | 35 | ·
O=C(O)c1ccc(N=Cc2c(O)ccc3ccccc23)cc1 | 58* | 8 | 15 | 0 | 12 | 56*
COc1cc2ccccc2cc1C(=O)Nc1ccc(C)cc1 | 59* | -4 | 41 | 15 | 0 | 64*
O=C(NCc1ccc2c(c1)OCO2)c1ccc(-c2ccc(Cl)cc2)o1 | 55* | 19 | 30 | 18 | 33 | 54*
Fc1cccc(CNc2ncnc3cc(Cl)ccc23)c1F | 60* | 18 | 40 | 13 | 13 | 12
O=C(c1ccc2ccccc2n1)N1CCN(S(=O)(=O)c2ccc(Cl)cc2)CC1 | 50* | 27 | 15 | · | 22 | 36
Cc1sc2ncnc(SCc3ccc(C(=O)O)cc3)c2c1C | 31 | -6 | 24 | -24 | -11 | ·
Cc1ccc(/C=N/NC(=O)c2cc3c(ccc4ccccc43)o2)o1 | 56* | -33 | 48 | 21 | 14 | 46*
CCN(CC)c1ncnc2c1cnn2Cc1ccc(C)cc1 | 28 | 31 | 16 | 11 | -3 | ·
Cc1ccc(/C=N/NC(=O)c2ccc(OC3CCCC3)cc2)o1 | 58* | 12 | 28 | 27 | 19 | 55*
COc1cccc(-c2nn(-c3ccc(C)cc3)cc2C(=O)N2CCN(C3CCS(=O)(=O)C3)CC2)c1 (centres undefined) | 3 | 4 | 16 | · | 1 | ·
O=S(=O)(c1ccc(Br)s1)N1CCN(c2ccccn2)CC1 | 57* | 38 | 25 | -7 | 30 | 36
CCOC(=O)CS(=O)(=O)c1nc(-c2ccc(F)cc2)cc(C(F)(F)F)n1 | 69* | 27 | 13 | 15 | 30 | -81
COc1cccc(OCc2cc(C(=O)N3CCC(c4ccncc4)CC3)no2)c1 | 32 | 34 | 16 | 21 | 13 | ·
CC(=O)Nc1ccc(NC(=O)[C@@H]2CCCN2S(=O)(=O)c2ccc3c(c2)OCCO3)cc1 | 2 | 10 | -3 | 9 | 9 | ·
CCCCNC(=S)N1CCn2cccc2C1c1ccccc1 (centres undefined) | 4 | 14 | 16 | 12 | 13 | ·
O=C(CCc1ccc(O)cc1)N/N=C/c1coc2ccccc2c1=O | 27 | -20 | 8 | -2 | 10 | ·
CC(C)(C)c1ccc(OCC(=O)NCc2ccco2)c(Br)c1 | 56* | 34 | 27 | 28 | 34 | 62*
O=S1(=O)c2ccccc2N=NN1Cc1ccc(Cl)c(Cl)c1 | -3 | 28 | 6 | 15 | 14 | ·
Cc1ccc(S(=O)(=O)CC(CN2CCCCC2)N2CCCCC2)cc1 (centres undefined) | · | · | · | -7 | · | ·
Cc1c(Br)cc(C(=O)OC2CCN(C)CC2)c(C)c1C | 1 | 5 | 20 | 8 | 9 | ·
COC(=O)c1ccc2c(CCO)c[nH]c2c1 | 10 | 1 | 1 | 7 | -6 | ·
O=C(Nc1ccc2c(c1)OCO2)C1CC(=O)N(c2cccc(Cl)c2)C1 (centres undefined) | 3 | -10 | 17 | 13 | -8 | ·
